CHT inh – inhibitors of human choline transporter CHT; CHT-expressing cells, membrane potential dye, choline response; active compounds read low; B-score at 10 µM; 310,000 compounds, 0.86% hits; AID 488975, 2010;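 active = B-score over 3 SD under the library average, and starting fluorescence ratio not unusually high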;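 note: choline stimulus applied at its EC90 after an EC20 pre-addition; B-score computed on integrated fluorescence ratio after choline addition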
MEKK3 PB1 HTS – modulators of MEKK3-MEK5 PB1 binding, primary screen, biochemical, wildtype MEKK3, multiplex bead flow cytometry, Alexa488-MEK5; Mitogen-activated protein kinase kinase kinase 3 (Homo sapiens), Q99759; bead-based flow cytometry, Alexa488-MEK5 binding to MEKK3; actives lie on both sides; 0 = blocked by unlabeled MEK5, 100 = vehicle; binding response (% of control), % at 10 µM; 290,000 compounds, 1.4% hits; AID 1529, 2009;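 active = binding response more than 3 SD above or below the average of its plate-row segment, actives on both sides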;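 note: Alexa488 bead fluorescence after subtracting the streptavidin-only scavenger bead signal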
Mot1-301 SUMO – yeast Mot1-301 growth rescue at high temperature, primary screen, SUMOylation pathway inhibitor project, S. cerevisiae, ATP luminescence, 38.5C; S. cerevisiae Mot1-301 growth rescue; percent above DMSO median, 100 means doubled; growth rescue, % at 18.8 µM; 320,000 compounds, 1% hits; AID 2716, 2010;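 active = every valid replicate shows activation above 250% relative to neutral control wells; inactive = the rest, any valid replicate at or below 250%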;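 note: OY570 slx delta 5 strain wells were the positive control but not used for scaling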
MEKK2 WT-MEK5 – modulators of MEK5 binding to wildtype MEKK2, primary screen, biochemical, multiplex bead flow cytometry, Alexa488-MEK5; Mitogen-activated protein kinase kinase kinase 2 (Homo sapiens), Q9Y2U5; Alexa488-MEK5 binding to MEKK2 WT; actives lie on both sides; binding response (% of control), % at 10 µM; 290,000 compounds, 1.1% hits; AID 1531, 2009; in the data active = binding response below about 67% or above about 130%
MEKK2 mut-MEK5 – MEK5 binding signal on mutant MEKK2 PB1, primary screen, biochemical, multiplex bead flow cytometry, Alexa488-MEK5; Alexa488-MEK5 binding to MEKK2 mutant; 290,000 compounds, 0.35% hits; percent response, % at 10 µM; in the data active = percent response above about 24%, passing the limit was not always enough
CHT allo act – CHT positive allosteric modulators, primary screen, cell-based, membrane potential dye, choline EC20; High affinity choline transporter 1 (Homo sapiens), Q9GZV3; CHT-expressing cells; active compounds read high; LV-AA mutant CHT in HEK293 cells; B-score at 10 µM; 310,000 compounds, 0.49% hits;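 active = initial fluorescence not abnormally high and integrated response B-score, plate-corrected, over 3 SD above library mean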
Mot1 SUMO dose – growth restoration of Mot1-301 yeast on galactose, dose response, SUMO pathway inhibitor project, whole organism, S. cerevisiae, ATP luminescence, cherry-picked samples; growth activity, percent, % at 42 µM; 2,300 tested, under 10 active; AID 493004, 2010; shares compounds with Mot1-301 SUMO; S. cerevisiae Mot1-301 galactose growth, 24 h; -100 = growth of slx-deleted rescue strain;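 active = Signal drops as the depositor expects, and the fitted half-maximal dose is no more than ten times the top valid tested dose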;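 note: more negative values mean stronger growth rescue toward the control strain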
* marks the source's active call; other numbers are inactive results; i = inactive; · = not tested or not shown; + = active, no number; ! = not active in a repeat. An excerpt weighted towards active compounds, which were near 4.1% of everything screened.

SMILES	CHT inh	MEKK3 PB1 HTS	Mot1-301 SUMO	MEKK2 WT-MEK5	MEKK2 mut-MEK5	CHT allo act	Mot1 SUMO dose
CCNC(=O)NC1c2ccccc2CSc2ccccc21 (stereo not drawn)	i	·	614*	·	·	i	0
COC(=O)c1ccccc1SC(CC(=O)c1ccccc1)c1ccc(F)cc1 (stereo not drawn)	i	99	461*	100	-1	i	0
COc1ccc(NC(=O)CN(C)C(=O)c2oc3ccccc3c2C)cc1	i	117	-6	104	0	i	·
O=C1CC(c2cccc(Br)c2)C2=C(COC2=O)N1 (stereo not drawn)	i	100	386*	105	-2	i	1
C(=N\NC1=Nc2cccc3cccc1c23)/c1ccccc1	i	101	27	92	1	i	·
COc1cc(/C=C2\CCOC2=O)cc(OC)c1OC	i	90	17	85	-25	i	·
CCCCN(Cc1ccccc1)S(=O)(=O)c1ccc2c(c1)n(C)c(=O)c(=O)n2C	i	99	4	93	-3	i	·
COCc1nnc(NC(=O)CCc2ccc(OC)cc2)s1	i	102	411	107	1	i	·
O=C(Nc1ccc(Br)cc1F)C1CCCO1 (stereo not drawn)	i	96	156	96	-4	i	·
CC(Oc1ccccc1)C(=O)Nc1ccccc1O (stereo not drawn)	i	101	568*	102	1	i	1
COc1cc2c(cc1OC)CN(S(=O)(=O)c1cccc(F)c1)CC2	i	101	+	97	0	i	0
O=C(C[C@H]1C/C=C\CC[C@H](Cc2ccc(F)cc2)C(=O)OC[C@@H](Cc2c[nH]c3ccccc23)NC1=O)NCCO	·	·	-3	·	·	·	·
Cc1cnc(=O)[nH]c1SCC(=O)c1ccc(F)cc1	i	88	436*	91	-12	i	0
CCOc1ccc(S(=O)(=O)N2CCC(C(=O)NCc3ccco3)CC2)cc1C	i	99	64	98	1	i	·
CCCNCC(O)COc1ccccc1C(=O)CCc1ccccc1 (stereo not drawn)	i	89	400*!	92	4	i	0
COc1ccc(C)cc1NC(=O)Cn1c(=O)oc2ccccc21	i	100	486*	100	1	i	-1
C=CCN1c2ccccc2[C@]23C[C@@H](C(=O)OC)N(C(=O)C4CCC4)C2=NC(C(=O)OC)=C(C(=O)OC)[C@H]13	i	91	-1	79	0	i	·
O=C(O)COc1ccc(=O)n(-c2ccccc2)n1	i	103	+	105	5	i	0
O=[N+]([O-])c1ccccc1CSc1nnc2ccccn12	i	101	25	97	-4	i	·
CCOCCCNC(=O)C(c1ccc(OC)cc1)N(Cc1cccs1)C(=O)c1ccccn1 (stereo not drawn)	i	95	522*	86	-14	i	-1
CCSc1nc2ccccc2c(=O)n1C1CCOC(C)(C)C1 (stereo not drawn)	i	98	545*	95	-5	i	0
Cc1ccc(S(=O)(=O)Oc2ccc(/C=C3\N=C(c4cccc(C)c4)OC3=O)cc2)cc1	i	·	+	·	·	i	0
CCc1nnc(NC(=O)CN2C(=O)N(C)C3(CCCCC3)C2=O)s1	·	·	-3	·	·	·	·
C=CCN1C(=O)/C(=C2/Sc3ccc(OC)cc3N2C)SC1=Nc1ccccc1	i	105	+	100	-5	i	0

Screening results: PubChem BioAssay, several laboratories
